Results filed as inconclusive are left out. Where a call stands in place of a potency, no number is given. Values without a mark were called inactive. The source made the active and inactive calls. Calls follow the shape of the full dose curve.
Potency is read from the fitted curve at half-maximal effect.

Sequence of 5-hydroxytryptamine receptor 2A (Homo sapiens) (P28223 whole entry, looked up): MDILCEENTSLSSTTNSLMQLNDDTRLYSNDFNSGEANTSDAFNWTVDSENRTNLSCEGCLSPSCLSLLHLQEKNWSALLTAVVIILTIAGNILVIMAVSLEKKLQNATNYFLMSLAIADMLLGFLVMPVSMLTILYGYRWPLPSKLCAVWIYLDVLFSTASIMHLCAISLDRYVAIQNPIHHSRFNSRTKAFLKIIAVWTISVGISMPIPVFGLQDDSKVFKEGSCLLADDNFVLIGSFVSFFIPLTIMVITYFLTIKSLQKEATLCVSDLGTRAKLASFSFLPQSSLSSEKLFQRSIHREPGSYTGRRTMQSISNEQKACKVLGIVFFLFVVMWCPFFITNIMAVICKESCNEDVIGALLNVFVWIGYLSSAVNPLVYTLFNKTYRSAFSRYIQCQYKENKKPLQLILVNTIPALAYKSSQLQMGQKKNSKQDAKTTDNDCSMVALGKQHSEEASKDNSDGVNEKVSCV

In this test the target is 5-hydroxytryptamine receptor 2A (Homo sapiens) (UniProt P28223). Put plainly: 5-hydroxytryptamine receptor 2A (HTR2A) small molecule agonists, cell-based qHTS assay (AID 1963587). Also: nearly all actives have a fitted effect of over 30% in size. Conditions: HTR2A-CHO cells, calcium flux fluorescence, agonist mode; series mostly up to 76.8 µM. An excerpt:
National Center for Advancing Translational Sciences [NCATS]
Division of Preclinical Innovation [DPI]
U.S. Environmental Protection Agency [EPA]
National Institutes of Environmental Health Sciences [NIEHS]
National Toxicology Program [NTP]
U.S. Food and Drug Administration [FDA]
The HTR2A receptor is a subtype of the 5-HT2 receptor that belongs to the serotonin receptor family and is a G protein-coupled receptor (GPCR). The HTR2A-CHO cell line stably expressing human 5-hydroxytryptamine receptor 2A (HTR2A) can be used for screening agonists of interactions between 5-HT2 and its ligands. The HTR2A-CHO calcium flux assay is a homogeneous fluorescence-based assay for detecting the intracellular calcium level using FDSS kinetic plate reader system.
HTR2A-CHO cells were dispensed at 2000 cells/3uL/well in 1536-well black-clear bottom plates using a Multidrop Dispenser. After the assay plates were incubated at a 37 C/5% CO2 incubator for 18 h, 3 uL of Dye Loading Buffer was transferred to the assay plate by a Flying Reagent Dispenser. The assay plates were incubated at 37 C for 1h. For agonist mode, 23 nL of compounds dissolved in DMSO, positive controls or DMSO only was transferred to the assay plate by a pin tool. The fluorescence intensity in the plates was measured using FDSS 7000EX kinetic plate reader for 2 min at 1 sec intervals.
For the molecule `CCC(CC)CO`, the Potency entry is “inactive”. On to `C[C@@H](CN(C)C)CN1c2ccccc2Sc2ccccc21`, for which the Potency entry is “inactive”. On the same count and under the same terms, then `Cc1ccccc1`, with “inactive”; and `CC(CCO)CCCC(C)(C)O` (stereo not given), with “inactive”.

`C=CCCCCCCCCCCCCCC`: the activation was 4.53% [at 15.9 µM]. Take `CCCCCCCCCCCC(=O)[O][Sn]([CH2]CCC)([CH2]CCC)[O]C(=O)CCCCCCCCCCC`: the Potency entry was “inactive”. `Cc1nc2c([nH]1)c(=O)n(C)c(=O)n2Cc1ccco1`: the Potency result is “inactive”. Regarding `CCc1ncc(C)[nH]1`, the Potency entry was “inactive”. In the case of `NC(CSCC(=O)O)C(=O)O` (stereo not given), the Potency entry is “inactive”. In the case of `COc1cc(-c2ccc(=O)[nH]n2)ccc1OC(F)F`, the Potency entry was “inactive”. Turning to `NCCCN1CCOCC1`, the Potency entry was “inactive”. In the case of `O=C1CCCCCCCCCCCC(=O)OCCO1`, the Potency was 5.49 µM (active). Turning to `Nc1ccc(N=Nc2ccccc2)c(N)c1`, the Potency result was “inactive”. Take `CSc1ccc(O)cc1C`: the Potency entry is “inactive”. As for `O=C(c1ccccc1)C1CCCCC1`, the Potency entry was “inactive”. For `CCCCC(CC)COC(=O)c1ccccc1` (stereo not given), the Potency entry is “inactive”. Turning to `C=CCCCCCCC=C`, the Potency entry was “inactive”. `C[C@@H]1CC[C@H]2C(C)(C)[C@H]3C[C@@]12CC[C@@]3(C)O`: the Potency is 48.9 µM (active).

On to `Cc1cccc(OCC(O)CNC(C)(C)C)c1C` (stereo not given), for which the Potency result is “inactive”.

For the molecule `O=C(Nc1ccc(Cl)cc1)Nc1ccc(Cl)c(C(F)(F)F)c1`, the Potency entry is “inactive”.

For `CC(C(=O)O)c1ccc(C(=O)c2cccs2)cc1` (stereo not given), the Potency result was “inactive”.

Take `CCC(CC)Nc1ccc(C)c(C)c1`: the Potency result was “inactive”.

Take `CC(S)C(C)S` (stereo not given): the Potency entry is “inactive”.

Consider `O=[N+]([O-])c1ccc2ncccc2c1`, for which the Potency entry was “inactive”. As to `O=[N+]([O-])c1cc[n+]([O-])cc1`, the Potency result was “inactive”. In the case of `OCCCS`, the Potency entry is “inactive”. Same read-out and setting: then `COc1nccnc1CC(C)C`, with “inactive”. For the molecule `C=C1C(C)(C)[C@@]2(Cl)C(Cl)[C@]1(Cl)C(Cl)(Cl)C2(Cl)Cl` (stereo not given in full), the Potency entry is “inactive”.

Take `CCN(CC)C(=O)c1cc(S(=O)(=O)Cc2ccccc2)c(N2CCC(c3ccccc3)CC2)cc1N(CC)CCN(C)C`: the Potency result was “inactive”. Still for that read-out and setting: then `CCCOc1ccc2nc(NC(=O)OC)[nH]c2c1`, with “inactive”. Consider `COC(=O)c1cc(Cl)cc(Cl)c1`, for which the Potency result was “inactive”. Still for that read-out and setting: as for `COc1cc(C(C)=O)ccc1OCCCN1CCC(c2noc3cc(F)ccc23)CC1`, the entry is “inactive”; as for `C=C[Si](OC)(OC)OC`, “inactive”; as for `CC/C(=C(/c1ccc(O)cc1)c1ccc(OCCN(C)C)cc1)c1ccccc1`, 28.8 µM (active). With `O=Cc1ccc(Cl)c([N+](=O)[O-])c1`, the Potency entry is “inactive”. With `CCc1cccc(N(C)C(N)=Nc2cccc3ccccc23)c1`, the Potency result is “inactive”. `Nc1ccc(N)c2ccccc12`: the Potency is 7.75 µM (active). On to `CCCCCCOC(=O)CCCCCCCC(=O)OCCCCCC`, for which the Potency result is “inactive”. For `Clc1ccc2cc3ccccc3cc2c1`, the Potency result is “inactive”. For `CCCCOC(=O)c1ccccc1C(=O)OCC(CC)CCCC` (stereo not given), the Potency entry is “inactive”.
